What all share (parameters): scale not given: direction of the effect not stated beside the values
Assay [1] deals with Protein translocase subunit SecA (Escherichia coli (strain K12)) (UniProt P10408). The experiment in a line: Assay to Identify E. coli SecA ATPase Inhibitors. The format is functional. To be noted: 30 µM.
Assay [2] has as its target T1, Ubiquitin-activating enzyme e1, putative (Leishmania donovani (strain BPK282A1)) (UniProt E9BSI1).
T1 sequence (whole entry): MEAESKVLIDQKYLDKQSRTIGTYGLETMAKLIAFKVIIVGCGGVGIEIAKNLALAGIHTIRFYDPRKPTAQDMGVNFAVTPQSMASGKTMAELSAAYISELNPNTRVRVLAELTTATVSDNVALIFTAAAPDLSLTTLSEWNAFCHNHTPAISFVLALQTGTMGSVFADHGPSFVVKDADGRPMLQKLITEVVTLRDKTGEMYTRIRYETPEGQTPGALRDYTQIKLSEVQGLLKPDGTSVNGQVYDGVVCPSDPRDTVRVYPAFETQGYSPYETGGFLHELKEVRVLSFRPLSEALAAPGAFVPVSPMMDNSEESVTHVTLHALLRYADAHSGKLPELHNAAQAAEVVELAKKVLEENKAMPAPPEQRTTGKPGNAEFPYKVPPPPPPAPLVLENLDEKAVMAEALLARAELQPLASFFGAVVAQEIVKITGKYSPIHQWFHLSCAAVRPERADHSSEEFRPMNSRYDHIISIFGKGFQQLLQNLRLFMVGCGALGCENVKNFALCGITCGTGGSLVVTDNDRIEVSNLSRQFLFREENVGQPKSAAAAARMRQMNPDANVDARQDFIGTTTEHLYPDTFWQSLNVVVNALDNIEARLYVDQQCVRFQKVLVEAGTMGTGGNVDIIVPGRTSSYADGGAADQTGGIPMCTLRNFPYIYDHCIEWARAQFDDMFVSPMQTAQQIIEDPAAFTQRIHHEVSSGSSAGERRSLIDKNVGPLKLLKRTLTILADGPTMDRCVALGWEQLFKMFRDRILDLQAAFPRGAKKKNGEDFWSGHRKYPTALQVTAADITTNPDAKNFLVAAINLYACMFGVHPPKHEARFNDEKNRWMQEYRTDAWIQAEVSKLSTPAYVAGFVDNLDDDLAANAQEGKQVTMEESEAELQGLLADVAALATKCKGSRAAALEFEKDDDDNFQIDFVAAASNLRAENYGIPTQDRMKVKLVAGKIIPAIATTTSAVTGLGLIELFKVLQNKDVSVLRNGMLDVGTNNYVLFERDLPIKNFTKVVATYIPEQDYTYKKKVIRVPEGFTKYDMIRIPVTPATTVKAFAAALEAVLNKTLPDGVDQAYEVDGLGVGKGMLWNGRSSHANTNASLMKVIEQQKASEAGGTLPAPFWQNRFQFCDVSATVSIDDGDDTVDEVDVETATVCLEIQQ
Nature of the assay: Leishmania donovani Ubiquitin Activating Enzyme (LdE1). It is filed as functional. The settings on record: 30 µM.

Assay [3] deals with AMP-activated protein kinase, AMPK (Homo sapiens) (UniProt P54646+O43741+P54619+Q9UGJ0+Q9Y478+Q13131+Q9UGI9). The experiment in a line: AMP-dependent Kinase enzyme assay. An in vitro enzyme assay that detects ADP turnover that is directly proportional to AMPK activity. This uses naive AMPK that is activated during the assay with MK-8722. It is filed as functional. The settings on record: 30 µM.

The target of assay [4] is Sialic acid-binding Ig-like lectin 9 (Homo sapiens) (UniProt Q9Y336). The experiment in a line: Hs-Siglec9 ALPHAscreen SOP 20170721. To be noted: 10 µM. Background: Bead proximity is the source of the signal in Alpha formats.
The next assay has as its system Trypanosoma cruzi. The experiment in a line: Trypanosoma cruzi phosphomannomutase and mannose-1-phosphate guanylyltransferase assay. The settings on record: 10 µM. The format is functional.
Assay [5] concerns the target T2, Arginase-2, mitochondrial (Homo sapiens) (UniProt P78540).
T2 sequence (whole entry): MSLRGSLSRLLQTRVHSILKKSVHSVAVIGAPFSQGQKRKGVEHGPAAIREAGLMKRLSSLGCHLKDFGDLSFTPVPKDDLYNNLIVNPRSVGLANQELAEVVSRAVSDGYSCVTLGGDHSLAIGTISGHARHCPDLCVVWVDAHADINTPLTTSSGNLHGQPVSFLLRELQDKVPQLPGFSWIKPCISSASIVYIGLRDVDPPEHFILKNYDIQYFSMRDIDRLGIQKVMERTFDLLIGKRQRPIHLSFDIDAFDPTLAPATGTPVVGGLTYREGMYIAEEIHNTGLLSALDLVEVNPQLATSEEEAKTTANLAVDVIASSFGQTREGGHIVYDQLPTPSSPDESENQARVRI
The experiment in a line: in vitro enzyme assay to detect the production of urea directly proportional to the activity of Arginase II. Note: in the data most compounds retested in dose-response had high values. The format is functional. To be noted: 33.3 µM.

In assay [6] the target is T3, Proteasome subunit beta (Trypanosoma cruzi) (UniProt O96673).
T3 sequence (whole entry): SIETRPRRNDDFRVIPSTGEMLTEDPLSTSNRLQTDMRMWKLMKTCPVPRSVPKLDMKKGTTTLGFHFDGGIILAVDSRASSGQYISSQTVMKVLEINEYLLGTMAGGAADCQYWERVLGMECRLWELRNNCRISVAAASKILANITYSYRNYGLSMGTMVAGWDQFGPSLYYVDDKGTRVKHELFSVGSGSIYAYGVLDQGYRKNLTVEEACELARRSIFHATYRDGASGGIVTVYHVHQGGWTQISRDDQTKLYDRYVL
Nature of the assay: Trypanosoma cruzi proteasome chymotrypsin-like activity (TcProtChymo) assay. Note: in the data most compounds retested in dose-response had high values. The format is functional. To be noted: 9.37 µM.

The species named for another assay is Homo sapiens. The experiment in a line: To identify inhibition of the IFN signalling (Jak-Stat) pathway via expression of an eGFP reporter gene under the control of an IFN-stimulated response element (ISRE) containing MxA promoter. The settings on record: 30 µM. It is filed as functional.
Assay [7] deals with T4, Tyrosyl-tRNA synthetase, putative (Trypanosoma cruzi (strain CL Brener)) (UniProt Q4DSP6).
T4 sequence (whole entry): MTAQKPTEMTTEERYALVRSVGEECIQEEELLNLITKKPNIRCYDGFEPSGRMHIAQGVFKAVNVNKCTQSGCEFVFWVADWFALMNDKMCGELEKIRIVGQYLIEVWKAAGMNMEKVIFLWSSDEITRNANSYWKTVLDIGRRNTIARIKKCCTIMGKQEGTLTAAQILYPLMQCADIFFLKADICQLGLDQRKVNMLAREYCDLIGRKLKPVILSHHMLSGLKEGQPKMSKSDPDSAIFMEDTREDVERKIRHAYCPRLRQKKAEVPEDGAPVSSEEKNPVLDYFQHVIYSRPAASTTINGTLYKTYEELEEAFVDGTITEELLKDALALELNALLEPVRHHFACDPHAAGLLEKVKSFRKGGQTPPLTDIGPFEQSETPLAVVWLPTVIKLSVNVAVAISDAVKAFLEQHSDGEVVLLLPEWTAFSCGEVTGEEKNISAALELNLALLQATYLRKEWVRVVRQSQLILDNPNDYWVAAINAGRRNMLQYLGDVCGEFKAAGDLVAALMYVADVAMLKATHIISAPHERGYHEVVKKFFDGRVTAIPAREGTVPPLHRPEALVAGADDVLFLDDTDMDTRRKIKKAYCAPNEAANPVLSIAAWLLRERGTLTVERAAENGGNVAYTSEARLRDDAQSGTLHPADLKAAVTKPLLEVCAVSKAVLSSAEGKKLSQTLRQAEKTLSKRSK
The experiment in a line: Trypanosoma cruzi tyrosyl tRNA synthetase (TcYRS) _High Tyrosine SOP. Note: in the data most compounds retested in dose-response had high values. It is filed as functional. The settings on record: 30 µM.

Assay [8] has as its target T4, Tyrosyl-tRNA synthetase, putative (Trypanosoma cruzi (strain CL Brener)). Nature of the assay: Trypanosoma cruzi tyrosyl tRNA synthetase (TcYRS) SOP. It is filed as functional. To be noted: 30 µM.
Assay [9] addresses Chromo domain-containing protein 1 (Saccharomyces cerevisiae (strain ATCC 204508 / S288c) (Baker's yeast)) (UniProt P32657). The experiment in a line: ScCHD-1 Enzyme Inhibition Assay. Note: in the data most compounds retested in dose-response had high values. The settings on record: 30 µM. The format is functional.

For some of these results: Measured potencies and affinities stand elsewhere.

This is an account of results in ChEMBL document CHEMBL3988442, “University of Dundee, Small-Polar-MMV Screening Library” (2021).

Sequence of Sialic acid-binding Ig-like lectin 9 (Homo sapiens) (Q9Y336 whole entry): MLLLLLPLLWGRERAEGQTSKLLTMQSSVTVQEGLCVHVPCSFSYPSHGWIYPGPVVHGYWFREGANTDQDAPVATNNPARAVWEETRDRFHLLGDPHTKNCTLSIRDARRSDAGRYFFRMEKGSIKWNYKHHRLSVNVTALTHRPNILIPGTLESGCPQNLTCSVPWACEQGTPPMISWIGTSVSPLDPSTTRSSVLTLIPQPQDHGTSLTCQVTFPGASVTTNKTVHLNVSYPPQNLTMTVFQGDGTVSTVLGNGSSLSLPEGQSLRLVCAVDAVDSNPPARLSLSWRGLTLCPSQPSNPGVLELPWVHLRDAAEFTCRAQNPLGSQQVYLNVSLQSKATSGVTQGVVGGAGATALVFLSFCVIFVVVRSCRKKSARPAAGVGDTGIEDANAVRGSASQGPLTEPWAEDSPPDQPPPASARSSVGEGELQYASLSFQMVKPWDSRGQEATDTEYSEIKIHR
Sequence of Protein translocase subunit SecA (Escherichia coli (strain K12)) (P10408 whole entry): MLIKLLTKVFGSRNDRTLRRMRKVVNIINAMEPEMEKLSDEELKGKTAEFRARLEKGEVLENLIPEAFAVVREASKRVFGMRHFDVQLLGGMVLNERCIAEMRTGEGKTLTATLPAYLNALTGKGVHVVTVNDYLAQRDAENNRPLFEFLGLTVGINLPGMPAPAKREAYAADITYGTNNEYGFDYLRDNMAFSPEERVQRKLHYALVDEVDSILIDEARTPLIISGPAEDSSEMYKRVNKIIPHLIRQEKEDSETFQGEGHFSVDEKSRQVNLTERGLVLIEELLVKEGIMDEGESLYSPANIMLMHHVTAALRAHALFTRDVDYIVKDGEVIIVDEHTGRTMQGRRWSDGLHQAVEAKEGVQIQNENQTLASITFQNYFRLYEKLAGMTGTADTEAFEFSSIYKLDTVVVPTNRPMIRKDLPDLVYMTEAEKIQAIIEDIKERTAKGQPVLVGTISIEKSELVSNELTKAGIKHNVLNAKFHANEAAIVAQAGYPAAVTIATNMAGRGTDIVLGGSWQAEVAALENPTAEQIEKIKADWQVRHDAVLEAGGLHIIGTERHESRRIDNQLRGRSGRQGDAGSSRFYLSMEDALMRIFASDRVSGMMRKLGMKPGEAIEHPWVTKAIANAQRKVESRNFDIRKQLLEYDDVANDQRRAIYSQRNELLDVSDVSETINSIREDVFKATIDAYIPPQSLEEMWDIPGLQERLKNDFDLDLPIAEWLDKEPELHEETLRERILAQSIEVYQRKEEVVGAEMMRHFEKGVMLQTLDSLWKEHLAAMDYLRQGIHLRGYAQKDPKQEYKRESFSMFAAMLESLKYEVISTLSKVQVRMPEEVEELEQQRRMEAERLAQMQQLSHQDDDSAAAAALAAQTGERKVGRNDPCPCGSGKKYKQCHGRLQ
Sequence of Chromo domain-containing protein 1 (Saccharomyces cerevisiae (strain ATCC 204508 / S288c) (Baker's yeast)) (P32657 whole entry, the tested form may be a part): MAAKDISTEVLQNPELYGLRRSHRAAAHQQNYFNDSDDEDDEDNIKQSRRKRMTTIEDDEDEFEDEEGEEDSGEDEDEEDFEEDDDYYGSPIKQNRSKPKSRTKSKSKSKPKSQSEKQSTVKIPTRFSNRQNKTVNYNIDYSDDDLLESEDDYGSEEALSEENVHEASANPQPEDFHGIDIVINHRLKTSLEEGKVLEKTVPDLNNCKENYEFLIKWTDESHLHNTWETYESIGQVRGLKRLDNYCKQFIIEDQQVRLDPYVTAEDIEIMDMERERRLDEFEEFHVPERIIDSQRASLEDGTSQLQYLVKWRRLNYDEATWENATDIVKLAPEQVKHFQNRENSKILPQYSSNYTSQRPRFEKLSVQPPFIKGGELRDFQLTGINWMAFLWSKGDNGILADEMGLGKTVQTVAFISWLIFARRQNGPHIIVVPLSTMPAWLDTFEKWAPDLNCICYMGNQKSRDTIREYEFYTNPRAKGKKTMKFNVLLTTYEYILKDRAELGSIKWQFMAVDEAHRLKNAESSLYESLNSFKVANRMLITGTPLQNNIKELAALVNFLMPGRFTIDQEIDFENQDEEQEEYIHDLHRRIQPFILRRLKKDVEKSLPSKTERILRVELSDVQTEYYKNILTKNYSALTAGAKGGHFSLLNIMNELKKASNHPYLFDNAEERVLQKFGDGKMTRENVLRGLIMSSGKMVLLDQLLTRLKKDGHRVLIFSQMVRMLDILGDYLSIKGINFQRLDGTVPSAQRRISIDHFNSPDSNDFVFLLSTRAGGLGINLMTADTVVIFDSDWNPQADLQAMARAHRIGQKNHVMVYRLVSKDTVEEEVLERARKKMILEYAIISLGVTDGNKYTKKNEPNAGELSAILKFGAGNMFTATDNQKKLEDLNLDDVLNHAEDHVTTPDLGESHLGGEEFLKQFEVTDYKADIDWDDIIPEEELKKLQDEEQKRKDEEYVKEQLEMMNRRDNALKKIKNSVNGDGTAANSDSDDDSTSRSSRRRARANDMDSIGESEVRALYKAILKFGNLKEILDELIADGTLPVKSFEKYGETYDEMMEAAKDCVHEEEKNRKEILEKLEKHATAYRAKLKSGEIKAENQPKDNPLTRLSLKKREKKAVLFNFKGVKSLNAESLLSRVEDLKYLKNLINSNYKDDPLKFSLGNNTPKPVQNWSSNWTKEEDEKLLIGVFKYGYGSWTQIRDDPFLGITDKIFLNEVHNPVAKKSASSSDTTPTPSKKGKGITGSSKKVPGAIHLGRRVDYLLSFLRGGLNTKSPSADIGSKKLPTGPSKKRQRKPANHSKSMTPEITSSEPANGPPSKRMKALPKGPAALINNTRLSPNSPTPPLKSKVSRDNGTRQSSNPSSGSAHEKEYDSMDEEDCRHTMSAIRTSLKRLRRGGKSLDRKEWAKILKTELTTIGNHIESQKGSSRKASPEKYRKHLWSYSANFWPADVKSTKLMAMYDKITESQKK

Turning to `CC(=O)c1cccc(NC(=O)CN2CCCCC2C2OCCO2)c1` (stereo unspecified), the Percent Effect in assay [1] is -5.29%; in [2] it was 5.41%; in assay [3] it was 1.19%; in assay [4], -1.14%; in the assay on Trypanosoma cruzi, -2.54%; in [5], 5%. Moreover, the Percent Effect in assay [6] is 8.37%; in the assay filed under Homo sapiens it was -2.75%; in assay [7] it was 5.94%; in [8] it was 11%; in [9] it was -4.75%.
As for `CC1CCN(c2ncc3c(n2)CN(c2ccccc2)C3=O)CC1`, the Percent Effect in assay [1] is -5.32%; in [2], 5.2%; in [3], -0.285%; in assay [4] it was 2.67%; in the assay with Trypanosoma cruzi, -5.8%; in assay [5] it was -30.3%. The Percent Effect was -5.82% in assay [6]; -2.62% in the assay filed under Homo sapiens; 2.15% in assay [7]; 11.1% in assay [8]; 5.77% in [9].
`CCOc1ccccc1-c1noc(CN2CCCC(O)C2)n1` (stereo unspecified): the Percent Effect was -8.22% in assay [1]; 0% in [2]; -0.175% in [3]; -2.29% in assay [4]; 7.54% with Trypanosoma cruzi; -1.47% in assay [5]. Further, the Percent Effect in [6] is 1.54%; in the assay filed under Homo sapiens, -2.84%; in assay [7], 0.952%; in assay [8] it was 7.06%; in assay [9], -13.3%.
With `CCc1nc(CC(=O)N2CCN(c3cnccn3)CC2)cs1`, the Percent Effect in assay [1] was -4.23%; in assay [2], 16.5%; in assay [3] it was 1.43%; in assay [4], 5.88%; with Trypanosoma cruzi, 1.95%; in assay [5], 1.94%. For the same compound, the Percent Effect in [6] is 0.343%; in the assay listed under Homo sapiens, 11.8%; in assay [7] it was 1.04%; in assay [8], 17.7%; in [9] it was -26.3%.
Take `CC(C)c1ncc2c(n1)CN(Cc1cccc(OCC(N)=O)c1)CC2`: the Percent Effect in assay [1] was -3.71%; in assay [2], 10.5%; in assay [3], -32.8%; in assay [4], 10.8%; in the assay with Trypanosoma cruzi, 2.44%; in assay [5] it was 4.6%. In addition, the Percent Effect in assay [6] was -1%; in the assay filed under Homo sapiens, -8.11%; in assay [7] it was 8.33%; in [8], 0%; in assay [9], 4.59%.
Take `Cc1cc(=O)[nH]c(SCC(=O)N(C)CC2Cc3ccccc3CN2C)n1` (stereo unspecified): the Percent Effect in [1] is -6.85%; in [2], 5.41%; in assay [3] it was -2.17%; in assay [4], -6.16%; with Trypanosoma cruzi, -0.489%; in assay [5], -0.744%. The Percent Effect in assay [6] was 5.75%; in the assay listed under Homo sapiens, -12.2%; in [7] it was 6.45%; in assay [8], 8.64%; in assay [9] it was -4.63%.
As to `Cc1ncccc1OC1(C(=O)NCCNc2ccccc2)CCNCC1`, the Percent Effect in assay [1] was -3.81%; in assay [2], 2.7%; in assay [3] it was -15.1%; in assay [4], 6.77%; with Trypanosoma cruzi, 3.48%; in [5], -1.91%. Moreover, the Percent Effect in assay [6] was 5.86%; in the assay listed under Homo sapiens it was 20.1%; in assay [7] it was 5.82%; in assay [8] it was 9.76%; in [9], -4.02%.
`O=C(c1cc(F)ccc1F)C1CCN(C(=O)c2ccc(=O)[nH]n2)CC1`: the Percent Effect is -2.7% in assay [1]; 13% in assay [2]; 0.316% in [3]; 0.809% in assay [4]; -3.43% in the assay on Trypanosoma cruzi; 2.32% in assay [5]. Further, the Percent Effect in assay [6] was 7.52%; in the assay filed under Homo sapiens, 15.8%; in [7] it was 3.81%; in [8], 18.8%; in assay [9] it was -6.34%.
`Cc1noc(C2CCCN(C(=O)c3ccc(Br)cc3F)C2)n1` (stereo unspecified): the Percent Effect is -5.32% in assay [1]; 10.4% in assay [2]; 2.06% in assay [3]; 2.58% in [4]; 6.95% in the assay with Trypanosoma cruzi; 2.74% in assay [5]. The Percent Effect is 6.87% in [6]; -5.04% in the assay filed under Homo sapiens; 1.91% in assay [7]; 18.8% in [8]; -19.5% in assay [9].
Consider `Cn1cc(C2CC(=O)NC23CCN(CC2CC2)CC3)cn1` (stereo unspecified), for which the Percent Effect is -4.62% in [1]; 5.33% in assay [2]; -4.75% in [3]; 13.8% in assay [4]; 2.32% in the assay with Trypanosoma cruzi; 4.12% in [5]. Moreover, the Percent Effect is 10.1% in assay [6]; 0.353% in the assay listed under Homo sapiens; 1.04% in assay [7]; 10% in [8]; -6.87% in assay [9].
Regarding `CC(NC(=O)Cc1cccs1)c1nnc2n1CCCCC2` (stereo unspecified), the Percent Effect in assay [1] was -5.37%; in [2] it was 10.8%; in assay [3] it was 0.496%; in [4], 4.55%; in the assay with Trypanosoma cruzi, 1.95%; in [5], -1.66%. Moreover, the Percent Effect is -7.54% in assay [6]; -0.0451% in the assay filed under Homo sapiens; 3.96% in assay [7]; 15.8% in [8]; 1.56% in assay [9].
